Experimental data as given in PubChem BioAssay (Tox21).
Values joined by “and” are separate entries in the source; they are usually repeats but may differ in a detail not shown here. Identical values can stand only once. Records with an inconclusive call do not appear. A structure can be active in one record and inactive in another. Active and inactive are the calls of the source. Unless noted, calls follow the shape of the dose curve; as a rule, active = well fitted curve in the direction sought with a large enough effect in the repeat runs; inconclusive = weak or mixed curves; inactive = no such curve, though single readings can be large; an effect the other way counts as inactive or inconclusive.

Key:
[1] = qHTS assay to identify small molecule agonists of the estrogen receptor alpha (ER-alpha) signaling pathway in the presence of an antagonist - cell viability counter screen (AID 1259386);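 also: series mostly up to about 92 µM; cells exposed to compounds for 22 h at 37 °C before the viability read; nearly all actives have a fitted effect of over 30% in size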
Outline: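 In this counter screen, compound effects on VM7Luc4E2 viability were tested in the presence of the antagonist ICI-182,780 at 10.0nM final. Compounds were dosed at 15 concentrations, exposure lasted 22hr, and the CellTiter-Fluor signal was read.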

[2] = target: Progesterone receptor (Homo sapiens) (UniProt P06401); assay: qHTS assay to identify small molecule agonists of the progesterone receptor (PR) signaling pathway (AID 1346784; calls by dose curve; also: nearly all actives have a fitted effect of over 30% in size; also: potency is read from the fitted curve at half-maximal effect)
Outline: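 Agonist qHTS: compounds pinned onto 3,000 PR-UAS-bla HEK 293T cells per well in charcoal-stripped serum medium, 16hr at 37C, then beta-lactamase activity measured by LiveBLAzer FRET fluorescence after 2 hours at room temperature.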

[3] = target: Progesterone receptor (Homo sapiens) (UniProt P06401); assay: qHTS assay to identify small molecule antagonists of the progesterone receptor (PR) signaling pathway (AID 1346795; active = well fitted inhibition curve with a large enough effect in the signal ratio in the repeat runs, not every such curve was filed as active; the % refers to the signal ratio)
Outline: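 Antagonist mode with agonist R5020 at 1 nM final and 16 hr incubation at 37C. Reporter was beta-lactamase driven by UAS in HEK293T (PR-UAS-bla), 2% charcoal-stripped serum; signal from LiveBLAzer FRET substrate, 2 hr at room temperature.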

[4] = qHTS assay to identify small molecule antagonists of the progesterone receptor (PR) signaling pathway - cell viability counter screen (AID 1346798); also: series mostly up to about 92 µM; nearly all actives have a fitted effect of over 50% in size
Outline: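 Cytotoxicity read as CellTiter-Glo luminescence (30 min, room temperature) in the same wells as the beta-lactamase readout. HEK293T PR-UAS-bla cells in charcoal-stripped 2% FBS received compound and R5020, then 16 h at 37C, 5% CO2.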

[5] = qHTS assay to identify small molecule agonists of the progesterone receptor (PR) signaling pathway - cell viability counter screen (AID 1346799; calls by dose curve; also: nearly all actives have a fitted effect of over 45% in size)
Outline: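 Cytotoxicity measured by CellTiter-Glo luminescence (30 min, RT) in the same wells as the PR beta-lactamase agonist read. Those HEK293T cells had 16 h compound treatment at 37 C in 2% charcoal-stripped FBS medium.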

[6] = qHTS assay to identify small molecule antagonists of the TGF-beta/Smad signaling pathway - cell viability counter screen (AID 1346824); also: nearly all actives have a fitted effect of over 50% in size
Outline: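 SBE-bla HEK 293T cells were plated overnight at 37 C, then given compounds in DMSO plus TGF-beta1 (added as 0.25 ng/mL solution) for 5 hr. After the bla read, CellTiter-Glo was added to the same wells and luminescence read after 30 min at room temperature.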

[7] = qHTS assay to identify small molecule agonists of the TGF-beta/Smad signaling pathway - cell viability counter screen (AID 1346829); also: top concentration of the series differs between compounds; nearly all actives have a fitted effect of over 45% in size
Outline: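 Here the cytotoxicity of library compounds is measured in SBE-bla HEK 293T cells treated for 5 hr, using CellTiter-Glo added to wells already read for the beta-lactamase reporter.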

[8] = qHTS assay to identify small molecule agonists of the TGF-beta/Smad signaling pathway (AID 1346859; active = well fitted activation curve with a large enough effect in the signal ratio in the repeat runs, not every such curve was filed as active; the % refers to the signal ratio; also: series mostly up to about 77 µM)
Outline: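 Fluorescence (ex 405 nm; em 460 and 530 nm) was read 2 h after LiveBLAzer FRET substrate at RT. The preceding compound treatment of overnight-plated SBE-bla HEK293T cells lasted 5 h at 37 C.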

[9] = target: Thyrotropin-releasing hormone receptor (Homo sapiens) (UniProt P34981); assay: qHTS assay to identify small molecule agonists of the thyrotropin-releasing hormone receptor (TRHR) signaling pathway (AID 1346891; calls by dose curve; also: series mostly up to about 58 µM)
Outline: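 Agonist-mode intracellular calcium readout: kinetic fluorescence over 3 min at 1 s intervals after compound addition to TRHR-HEK293 cells (18 h seeded, 2 h dye-loaded at 37 C). Fifteen concentrations, triplicates.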

[10] = Human pregnane X receptor (PXR) small molecule agonists, qHTS cell viability counter screen (AID 1346977); also: nearly all actives have a fitted effect of over 50% in size; also: potency is read from the fitted curve at half-maximal effect
Outline: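 Same-well viability read: CellTiter-Fluor added after 23 hr compound exposure, fluorescence measured 1 hr later. Cells were PXR-Luc HepG2 seeded at 2,000/well in 5% charcoal-stripped FBS medium, rested 5 hr before dosing at 37 C.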

[11] = Caspase-3/7 induction in HepG2 cells by small molecules, qHTS assay (AID 1346978); also: nearly all actives have a fitted effect of over 15% in size
Outline: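 Wild-type HepG2 cells (2,000/well) were settled 5 h at 37 C, 5% CO2, then exposed to compounds in DMSO for 17 h. Caspase-3/7 activity was read by luminescence 30 min after adding Caspase-Glo 3/7 reagent at room temperature.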

[12] = Caspase-3/7 induction in CHO-K1 cells by small molecules, qHTS cell viability counter screen (AID 1346979); also: nearly all actives have a fitted effect of over 35% in size
Outline: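 Cytotoxicity counter screen: CellTiter-Fluor added to compound-treated wild-type CHO-K1 cells at 16 h (37C, 5% CO2), fluorescence measured 1 h later; same wells as caspase-3/7 measurement.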

[13] = target: Nuclear receptor subfamily 1 group I member 2 (Homo sapiens) (UniProt O75469); assay: Human pregnane X receptor (PXR) small molecule agonists, qHTS assay (AID 1346982); also: nearly all actives have a fitted effect of over 35% in size; also: potency is read from the fitted curve at half-maximal effect
Outline: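 Reporter HepG2 cells expressing PXR-Luc are cultured in charcoal-stripped FBS (5%), treated with compounds for 24 hr at 37 C, and assayed by ONE-Glo luminescence after 30 min at room temperature.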

[14] = target: Nuclear receptor subfamily 1 group I member 2 (Rattus norvegicus) (UniProt Q9R1A7); assay: Rat pregnane X receptor (rPXR) activation by small molecules, qHTS assay (AID 1346983); conditions: rPXR luciferase reporter cells, One-Glo luminescence, 24 h; max activation: stronger effect = higher value; also: nearly all actives have a fitted effect of over 20% in size; also: potency is read from the fitted curve at half-maximal effect
Outline: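 Cell-based rPXR luciferase reporter assay, 2,000 cells per well, rested 5hr at 37 C before compound addition in DMSO, then 24 hr at 37 C. One-Glo reagent was added and luminescence read after 30 min at room temperature.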

[15] = target: Nuclear receptor subfamily 1 group I member 2 (Homo sapiens) (UniProt O75469); assay: CYP3A4 induction through human pregnane X receptor (PXR) by small molecules, qHTS assay (AID 1346984); also: nearly all actives have a fitted effect of over 40% in size; also: potency is read from the fitted curve at half-maximal effect
Outline: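 Induction measured in HepG2-based DPX-2 cells co-expressing human PXR and a CYP3A4 promoter-driven luciferase. After a 24-hour compound exposure, cells received CYP3A4 luciferin substrate at 3uM final for 3 hours, and light output was then recorded.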

[16] = target: Acetylcholinesterase (Homo sapiens) (UniProt P22303); assay: Acetylcholinesterase (AChE) small molecule antagonists: colormetric cell-based qHTS assay (AID 1347395; calls by dose curve; also: nearly all actives have a fitted effect of over 30% in size; also: potency is read from the fitted curve at half-maximal effect)
Outline: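 Colorimetric readout: DTNB quantifies thiocholine from acetylthiocholine hydrolysed by endogenous AChE of SH-SY5Y cells (2,000/well, plated overnight). Compound pretreatment 30 min, substrate incubation 90 min, both 37 C.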

[17] = target: Acetylcholinesterase (Homo sapiens) (UniProt P22303); assay: Acetylcholinesterase (AChE) small molecule antagonists: enzyme-based qHTS assay (AID 1347397; calls by dose curve; also: nearly all actives have a fitted effect of over 55% in size; also: potency is read from the fitted curve at half-maximal effect); conditions: Potency: AChE enzyme activity inhibition
Outline: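 Compound or DMSO vehicle was pin-transferred onto recombinant human AChE (50 mU/mL as dispensed) and left 30 min at room temperature. Acetylthiocholine with DTNB then started the reaction, read colorimetrically 10 min later.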

[18] = Caspase-3/7 induction in CHO-K1 cells by small molecules, qHTS assay (AID 1346980); also: nearly all actives have a fitted effect of over 15% in size
Outline: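 Wild-type cells were seeded at 1,500 per well and settled 5 hr at 37 C, 5% CO2, then exposed to DMSO-dissolved compounds for 17 hr. Caspase-Glo 3/7 reagent was added, and luminescence was read after 30min at room temperature.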

[19] = Caspase-3/7 induction in HepG2 cells by small molecules, qHTS cell viability counter screen (AID 1346981); also: series mostly up to about 92 µM; nearly all actives have a fitted effect of over 30% in size
Outline: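 In this quantitative HTS counter screen, compounds delivered in DMSO were left on unmodified HepG2 cells for 16 hr at 37 C. Viability was then determined fluorometrically with CellTiter-Fluor, in parallel with caspase-3/7 induction in the same wells.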

[20] = target: Thyrotropin-releasing hormone receptor (Homo sapiens) (UniProt P34981); assay: qHTS assay to identify small molecule antagonists of the thyrotropin-releasing hormone receptor (TRHR) signaling pathway (AID 1346877; active = well fitted inhibition curve with a large enough effect in the repeat runs, not every such curve was filed as active; also: series mostly up to about 51 µM)
Outline: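 Kinetic fluorescence (3 min, 1 s resolution) following stimulation with TRH at 1 nM final; HEK293 cells bearing human TRHR; 5 min compound preincubation at RT; concentration-response over 15 points, triplicates.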
% is scaled to controls: 0 for no effect and ±100 for the full control effect.

Chain of Nuclear receptor subfamily 1 group I member 2 (Rattus norvegicus) (Q9R1A7 whole entry, looked up): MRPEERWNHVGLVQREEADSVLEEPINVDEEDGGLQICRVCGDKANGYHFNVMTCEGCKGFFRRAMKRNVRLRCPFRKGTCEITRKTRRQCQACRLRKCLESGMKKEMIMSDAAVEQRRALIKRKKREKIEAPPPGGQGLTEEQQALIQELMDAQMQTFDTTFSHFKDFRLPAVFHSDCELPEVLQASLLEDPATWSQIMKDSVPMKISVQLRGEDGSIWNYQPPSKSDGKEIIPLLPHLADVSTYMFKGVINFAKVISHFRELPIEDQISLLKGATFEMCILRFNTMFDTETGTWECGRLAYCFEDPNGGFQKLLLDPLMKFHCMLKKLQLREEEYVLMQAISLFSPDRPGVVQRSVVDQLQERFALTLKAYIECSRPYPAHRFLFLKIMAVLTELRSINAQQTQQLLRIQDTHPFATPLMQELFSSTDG
Chain of Progesterone receptor (Homo sapiens) (P06401 whole entry, looked up): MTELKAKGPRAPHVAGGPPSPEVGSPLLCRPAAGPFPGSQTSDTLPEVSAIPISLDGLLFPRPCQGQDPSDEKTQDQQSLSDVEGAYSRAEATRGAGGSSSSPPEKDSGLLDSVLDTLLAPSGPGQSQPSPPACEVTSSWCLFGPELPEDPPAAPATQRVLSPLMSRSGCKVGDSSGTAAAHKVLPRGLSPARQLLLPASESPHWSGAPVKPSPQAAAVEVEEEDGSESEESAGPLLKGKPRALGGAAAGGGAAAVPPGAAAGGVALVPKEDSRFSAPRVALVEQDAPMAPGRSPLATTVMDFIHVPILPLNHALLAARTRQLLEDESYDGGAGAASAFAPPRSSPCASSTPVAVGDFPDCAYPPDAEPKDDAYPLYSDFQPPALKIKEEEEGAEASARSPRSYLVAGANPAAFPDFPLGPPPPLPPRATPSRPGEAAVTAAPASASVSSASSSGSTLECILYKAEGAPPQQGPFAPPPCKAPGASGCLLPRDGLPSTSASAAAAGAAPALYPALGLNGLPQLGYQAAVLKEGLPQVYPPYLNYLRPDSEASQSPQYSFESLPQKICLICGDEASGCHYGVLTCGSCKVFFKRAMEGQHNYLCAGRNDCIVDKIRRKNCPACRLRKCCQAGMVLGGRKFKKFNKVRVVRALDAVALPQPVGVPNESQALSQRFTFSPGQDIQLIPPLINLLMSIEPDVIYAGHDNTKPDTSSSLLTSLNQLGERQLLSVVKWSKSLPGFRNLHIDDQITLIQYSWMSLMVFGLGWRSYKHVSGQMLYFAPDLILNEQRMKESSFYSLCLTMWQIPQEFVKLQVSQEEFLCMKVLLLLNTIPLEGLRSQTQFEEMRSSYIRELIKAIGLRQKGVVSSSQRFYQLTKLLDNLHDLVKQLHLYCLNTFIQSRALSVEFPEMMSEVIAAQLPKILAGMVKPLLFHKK
Chain of Thyrotropin-releasing hormone receptor (Homo sapiens) (P34981 whole entry, looked up): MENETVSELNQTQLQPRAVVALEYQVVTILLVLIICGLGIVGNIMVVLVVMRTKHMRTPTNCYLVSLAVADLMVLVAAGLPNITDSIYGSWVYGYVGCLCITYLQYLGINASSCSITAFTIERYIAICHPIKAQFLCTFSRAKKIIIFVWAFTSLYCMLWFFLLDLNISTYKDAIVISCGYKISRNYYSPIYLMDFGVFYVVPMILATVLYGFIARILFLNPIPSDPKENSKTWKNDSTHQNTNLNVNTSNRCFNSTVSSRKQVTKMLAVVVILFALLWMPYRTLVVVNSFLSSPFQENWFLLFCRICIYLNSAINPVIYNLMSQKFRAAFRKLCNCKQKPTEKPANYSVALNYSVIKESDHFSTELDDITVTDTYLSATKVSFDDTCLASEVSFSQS
Chain of Acetylcholinesterase (Homo sapiens) (P22303 whole entry, looked up): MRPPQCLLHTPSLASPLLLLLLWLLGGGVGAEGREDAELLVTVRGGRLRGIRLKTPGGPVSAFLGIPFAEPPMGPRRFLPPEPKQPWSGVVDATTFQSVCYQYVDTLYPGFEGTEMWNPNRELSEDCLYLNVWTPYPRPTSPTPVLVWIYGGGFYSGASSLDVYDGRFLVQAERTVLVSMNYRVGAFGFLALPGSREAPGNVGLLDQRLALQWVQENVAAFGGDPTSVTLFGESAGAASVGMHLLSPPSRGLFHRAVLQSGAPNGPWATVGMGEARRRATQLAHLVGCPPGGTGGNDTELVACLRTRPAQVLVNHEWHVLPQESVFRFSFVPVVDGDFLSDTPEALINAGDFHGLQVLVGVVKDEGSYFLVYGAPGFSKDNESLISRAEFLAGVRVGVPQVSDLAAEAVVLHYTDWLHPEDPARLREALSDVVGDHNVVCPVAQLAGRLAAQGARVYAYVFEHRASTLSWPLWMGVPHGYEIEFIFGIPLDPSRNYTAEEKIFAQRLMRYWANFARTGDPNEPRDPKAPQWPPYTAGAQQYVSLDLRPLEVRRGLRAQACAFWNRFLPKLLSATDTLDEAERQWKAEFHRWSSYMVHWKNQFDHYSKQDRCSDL
Chain of Nuclear receptor subfamily 1 group I member 2 (Homo sapiens) (O75469 whole entry, looked up): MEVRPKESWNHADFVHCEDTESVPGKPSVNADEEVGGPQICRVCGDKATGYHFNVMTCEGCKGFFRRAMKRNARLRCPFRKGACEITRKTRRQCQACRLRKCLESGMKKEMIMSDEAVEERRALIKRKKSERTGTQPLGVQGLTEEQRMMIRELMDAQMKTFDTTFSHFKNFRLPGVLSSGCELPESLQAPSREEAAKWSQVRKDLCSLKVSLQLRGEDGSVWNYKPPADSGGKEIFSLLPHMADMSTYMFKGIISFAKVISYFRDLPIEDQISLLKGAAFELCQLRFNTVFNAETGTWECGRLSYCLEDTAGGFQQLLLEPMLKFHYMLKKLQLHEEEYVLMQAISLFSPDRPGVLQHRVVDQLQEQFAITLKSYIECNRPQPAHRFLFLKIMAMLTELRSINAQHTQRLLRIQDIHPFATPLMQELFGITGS

CC(=O)[C@H]1CC[C@H]2[C@@H]3CC[C@H]4C[C@](C)(O)CC[C@]4(C)[C@H]3CC[C@]12C
inactive: Potency [1] | Potency [2] | Potency [3] | Potency [4] | Potency [5] | Potency [6] | Potency [7] | outcome [8] | Potency [9] | Potency [10] | Potency [11] | Potency [12] | Potency [13] | Potency [15] | Potency [16] | Potency [17]
active: Potency [14] 3.98 µM

CS/C(C)=N/OC(=O)N(C)SN(C)C(=O)O/N=C(\C)SC
active: Potency [16] 1.42 µM | Potency [17] 5.03 µM
inactive: Potency [1] | Potency [2] | Potency [3] | Potency [4] | Potency [5] | Potency [6] | Potency [7] | outcome [8] | Potency [9] | Potency [11] | Potency [18] | Potency [19]

c1ccc(C2CC2)c(OCC2=NCCN2)c1
inactive: Potency [1] | Potency [2] | Potency [3] | Potency [4] | Potency [5] | Potency [6] | Potency [7] | outcome [8] | Potency [9] | Potency [10] | Potency [11] | Potency [12] | Potency [19] | Potency [13] | Potency [17]

Cn1sc(Cl)cc1=O
inactive: Potency [1] | Potency [2] | Potency [3] | Potency [4] | Potency [6] | Potency [7] | outcome [8] | Potency [9] | Potency [10] | Potency [12] | Potency [18] | Potency [19] | Potency [13] | max activation [14] -5.85% | Potency [15] | Potency [16] | Potency [17]

ClCCCCBr
inactive: Potency [1] | Potency [2] | Potency [3] | Potency [4] | Potency [6] | Potency [7] | outcome [8] | Potency [20] | Potency [9] | Potency [10] | Potency [12] | Potency [18] | Potency [13] | Potency [16] | Potency [17]

O=C(C(Cl)(Cl)Cl)C(Cl)(Cl)Cl
inactive: Potency [1] | Potency [2] | Potency [3] | Potency [4] | Potency [5] | Potency [6] | Potency [7] | outcome [8] | Potency [9] | Potency [10] | Potency [11] | Potency [18] | Potency [19] | Potency [13] | Potency [16] | Potency [17]

Cl/C=C\Cl
inactive: Potency [1] | Potency [2] | Potency [3] | Potency [4] | Potency [5] | Potency [6] | outcome [8] | Potency [20] | Potency [9] | Potency [10] | Potency [12] | Potency [18] | Potency [13] | Potency [16] | Potency [17]

CCOS(C)(=O)=O
inactive: Potency [1] | Potency [2] | Potency [3] | Potency [4] | Potency [5] | Potency [6] | Potency [7] | outcome [8] | Potency [12] | Potency [13] | Potency [16] | Potency [17]

CCOC(=O)C(Cl)C(C)=O (stereo not given)
inactive: Potency [1] | Potency [2] | Potency [3] | Potency [4] | Potency [5] | Potency [6] | outcome [8] | Potency [20] | Potency [10] | Potency [11] | Potency [12] | Potency [18] | Potency [19] | Potency [13] | Potency [17]

Clc1cccc(SC2CCNCC2)n1
inactive: Potency [1] | Potency [2] | Potency [3] | Potency [4] | Potency [5] | Potency [6] | Potency [7] | outcome [8] | Potency [10] | Potency [11] | Potency [12] | Potency [18] | Potency [19] | Potency [16] | Potency [17]

CCn1cc[n+](C)c1
inactive and 15.3 µM (active): Potency [2]
inactive and 54.5 µM (active): Potency [10]
inactive and 48.6 µM (active): Potency [13]
inactive: Potency [1] | Potency [3] | Potency [4] | Potency [5] | Potency [6] | Potency [7] | outcome [8] | Potency [11] | Potency [12] | Potency [18] | Potency [19]

COc1cc(Cl)c(OC)cc1Cl
inactive: Potency [1] | Potency [2] | Potency [3] | Potency [4] | Potency [5] | Potency [6] | Potency [7] | outcome [8] | Potency [9] | Potency [10] | Potency [11] | Potency [12] | Potency [18] | Potency [13] | Potency [16] | Potency [17]

O=C(O)C(F)(F)C(F)(F)C(F)(F)C(F)(F)C(F)(F)C(F)(F)C(F)(F)C(F)(F)C(F)(F)F
inactive: Potency [1] | Potency [2] | Potency [3] | Potency [4] | Potency [5] | Potency [6] | Potency [7] | outcome [8] | Potency [10] | Potency [11] | Potency [12] | Potency [18] | Potency [19] | Potency [13] | Potency [16] | Potency [17]

C=CC(=O)OCC(C)O (stereo not given)
inactive: Potency [1] | Potency [2] | Potency [3] | Potency [4] | Potency [5] | Potency [6] | outcome [8] | Potency [20] | Potency [9] | Potency [10] | Potency [18] | Potency [19] | Potency [13] | Potency [16] | Potency [17]

C#CCOC(C(=O)OCCN(C)C)(c1ccccc1)c1ccccc1
inactive: Potency [1] | Potency [2] | Potency [3] | Potency [4] | Potency [5] | Potency [6] | Potency [7] | outcome [8] | Potency [10] | Potency [11] | Potency [12] | Potency [18] | max activation [14] -6.97%
active: Potency [15] 15.8 µM

c1ccc(CN2CCNCC2)cc1
inactive: Potency [1] | Potency [2] | Potency [3] | Potency [4] | Potency [5] | Potency [6] | Potency [7] | outcome [8] | Potency [10] | Potency [12] | Potency [19] | Potency [13] | Potency [16] | Potency [17]

C=COC(C)=O
inactive: Potency [1] | Potency [2] | Potency [3] | Potency [4] | Potency [5] | Potency [6] | Potency [7] | outcome [8] | Potency [10] | Potency [12] | Potency [18] | Potency [19] | Potency [13] | Potency [16] | Potency [17]
